MARV entry inh = qHTS for inhibitors of binding or entry into cells for Marburg Virus | Marburg virus pseudotyped entry inhibition, cell reporter | Potency, µM (series often up to 37.8 µM), for inactives: at the top dose activity change, negative = inhibition, usual class: inhibitors | 300,000 compounds, 1.8% hits; calls by dose curve; tested in HEK293 cells; note: potency is the fitted concentration of half-maximal effect
HCMV inh = qHTS Assay for inhibitors of the human cytomegalovirus (HCMV). HFF cells, HCMV-luciferase reporter, 72 h; hits give low values. activity change, negative = inhibition, % at 57.5 µM. 410,000 compounds, 4.5% hits. AID 1259415, 2018; in the data active = activity change below about -60%; inconclusive = no clear call, values can overlap the other calls; inactive = above about -39%
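After 16 h attachment at 37C, HFF cells received test compound and HCMV-luciferase (1 PFU/cell); reporter luminescence read 72 h later, data normalized against buffer-only and known inhibitor Salinomycin.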
FMDV antiviral = High Throughput Screening for Foot and Mouth Disease Virus Antivirals. FMDV antiviral cell-based qHTS. Potency, µM (titrated, usually from 57.9 µM), for inactives: at the highest dose activity change, negative = inhibition, most hits filed as inhibitors. 410,000 compounds, 1.2% hits. AID 1159524, 2015; calls by dose curve; tested in HEK293T cells; note: read-out not given here; potency is the fitted concentration of half-maximal effect; nearly all actives have a fitted effect of over 45% in size
LASV entry inh = qHTS for Inhibitors of binding or entry into cells for Lassa Virus; Lassa virus pseudotype entry inhibition, cell reporter; Potency, µM (doses to about 37.9 µM), for the others: top-dose activity change, negative = inhibition, most hits filed as inhibitors; 300,000 compounds, 1.2% hits; AID 540256, 2011; calls by dose curve; tested in HEK293 cells; note: potency is the fitted concentration of half-maximal effect; nearly all actives have a fitted effect of over 50% in size
Starred values were filed as active, the others as inactive; ? = inconclusive; . = not tested or not shown; ! = repeats disagree; [ ] = dose if it differs, or a comment. This is a sample that favours compounds with a hit; in the whole collection about 6.2% have one here. % is set by controls: 0 for no effect and ±100 for the full control effect.

SMILES	MARV entry inh	HCMV inh	FMDV antiviral	LASV entry inh
C[C@H]1CN(c2ccccc2)C(=O)[C@H]1CC(=O)Nc1ccc(Br)cc1	.	.	.	-4%[46.1 µM]
CC(NC(=O)C1CCN(S(=O)(=O)c2cccc3nonc23)CC1)c1ccccc1 (stereo unspecified)	-13%[46.1 µM]	-88*	13%	-12%[46.1 µM]
Cc1cc(Cl)ccc1NC(=O)CN1CCCC1	-5%[46.1 µM]	6	-12%	?
CN(C)CCOc1nc(-c2ccccc2)nc2c1oc1ccccc12	?	-77*	0%	?
CC1CN(S(=O)(=O)c2ccc(C(=O)Nc3nc(-c4cc5ccccc5o4)cs3)cc2)CC(C)O1 (stereo unspecified)	?	-26	?	?
Cc1[nH]n(-c2ccccc2)c(=O)c1/C=N/NC(=O)c1ccccc1F	.	-94*	43%	.
O=C(NNc1ncccc1-n1cccc1)c1ccc(Cl)cc1	-2%	-6	-7%	14%
Cc1nn(Cc2ccccc2Cl)c(C)c1NC(=O)c1cc(C(C)C)on1	?	-27	-9%	?
CC(=O)c1sc(NC(=O)C2(F)C(F)(F)C(F)(F)C(F)(F)C(F)(F)C2(F)F)nc1C	2.6µM*	-98*	.	1.6µM*
Cc1ccc(C)n1C1C(=O)N(Cc2ccc(C(C)C)cc2)c2ccc(Cl)cc21 (stereo unspecified)	.	-17	.	.
Cn1c(=O)oc2cc(S(=O)(=O)N3CCCC(C(=O)N4CCN(c5cccc(Cl)c5)CC4)C3)ccc21 (stereo unspecified)	-16%[46.1 µM]	?	25µM*	3%[46.1 µM]
c1ccc(-c2cc3c(N4CCN(c5ccccc5)CC4)ncnc3s2)cc1	?	-28	32µM*	-25%
CCOC(=O)[C@H]1CCCN(c2nc3ccccc3nc2[C@@H](C#N)C(=O)O[C@@H](C)COC)C1	-2%	.	.	.
O=C(c1ccco1)C(O)c1ccco1 (stereo unspecified)	.	-62*	-4%	.
COc1cc2c(cc1OC)C(C)N(C(=O)c1c(C)noc1C)CC2 (stereo unspecified)	.	?	-7%	.
COc1ccc(N(CC(=O)NCCSc2ccccn2)S(=O)(=O)c2ccc(C)cc2)cc1OC	-22%[46.1 µM]	-60*	22%	-11%[46.1 µM]
O=[N+]([O-])c1cccc2nc3ccccc3c(NCCCn3ccnc3[N+](=O)[O-])c12	?	-97*	14µM*	?
O=C(Nc1ccc(Oc2nnc(-c3ccccc3)c3ccccc23)cc1)c1ccccc1	?	-60*	?	3%
C=CCNC(=O)[C@H]1C=C(OC)C(=O)C[C@H](c2ccccc2)[C@H]1C	9%[14.2 µM]	.	.	.
COC(=O)c1cc(CNC(=O)c2cccc(F)c2)cc(NC(=O)c2ccccc2OC)c1	.	.	-10%	.
COc1cccc(CC2(CO)CCCN(Cc3cc4ccccc4[nH]3)C2)c1 (stereo unspecified)	4µM*	5	-19%	?
O=C(Nc1ccc(F)cc1)N1CCCN(c2ccc(C(F)(F)F)cn2)CC1	?	-62*	-17%	-12%[46.1 µM]
CN1C[C@]2(CCN3CCCC(C)(C)[C@@H]32)c2ccccc21	.	18	.	.
CCN(Cc1ccncc1)C(=O)C1CCN(S(=O)(=O)c2cccs2)CC1	6%	-107*	10%	?
COc1ccccc1NC(=O)Nc1nc(CC(=O)N2CCN(c3ccccc3)CC2)cs1	7%[46.1 µM]	-6	?	?
SMILES	MARV entry inh	HCMV inh	FMDV antiviral	LASV entry inh
Cc1cccc(C2c3[nH]c4ccccc4c3CCN2Cc2cccn2-c2ncccn2)c1 (stereo unspecified)	?	-32	-6%	11µM*
COc1ccc(C2=NS(=O)(=O)N(C)C(C(=O)N3CCc4ccccc4C3)=C2)cc1OC	.	-28	28µM*	.
COc1ccc(CNC(=O)COc2ccc(S(=O)(=O)N3CCCCC3)cc2)cc1	2%	8	-5%	-13%
Cc1cccc(C(=O)Nc2c(C(=O)NCc3ccc(Cl)cc3)sc3nc(C)cc(C)c23)c1	?	-75*	4%	?
O=C1C(=O)c2ccccc2C(O)=C1c1cccc([N+](=O)[O-])c1	5.6µM*	-66*	40µM*	3.5µM*
CN(C)c1ccc(C=c2c3ccccc3n3c2c2c([n+]3C)CCCC2)cc1	4.5µM*	-99*	6.3µM*	7.9µM*
O=[N+]([O-])c1ccccc1N=NNc1ccccc1	?	2	21%	19%[46.1 µM]
CC(C#N)Sc1ccc(S(=O)(=O)N(C)C2CCCCC2)cn1 (stereo unspecified)	.	-62*	-14%	.
C=CCn1c(C)cc(C(=O)COc2ccc(S(=O)(=O)N3CCCC3)cc2[N+](=O)[O-])c1C	14%	-15	-12%	2%
O=C1C2CCCCC2C(=O)N1c1nccs1 (stereo unspecified)	9%[46.1 µM]	22	-12%	5%[46.1 µM]

Screening results as filed in PubChem.
